Read-out in experiment [1]: Interleukin-1 alpha (IL1a), IL1A (gene 3552)
Kind of experiment: BSK_KF3CT_IL1a: BioMAP Diversity Plus: KF3CT Assay for Interleukin-1 alpha (IL1a) Biomarker Activity (AID 2283070). The conditions noted are these: primary human keratinocytes with fibroblasts; actives raise or lower the signal. Put shortly:
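Human keratinocyte plus foreskin fibroblast primary co-culture, sampled 24 h after chemical dosing. IL-1a measured by ELISA; responses fitted bidirectionally against DMSO baseline (negative control), so gain or loss of signal both count.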

Read-out in experiment [2]: TIMP metallopeptidase inhibitor 2 (TIMP2), TIMP2 (gene 7077)
Kind of experiment: BSK_KF3CT_TIMP2: BioMAP Diversity Plus: KF3CT Assay for TIMP metallopeptidase inhibitor 2 (TIMP2) Biomarker Activity (AID 2283071). The conditions noted are these: primary human keratinocytes with fibroblasts; actives raise or lower the signal. The gist of the method:
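Cells: human keratinocytes co-cultured with foreskin fibroblasts. Treat with chemical, 24 h. Measure TIMP-2 by ELISA; fit curves bidirectionally vs DMSO baseline.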

Read-out in experiment [3]: C-C motif chemokine 2 (Homo sapiens) (UniProt P13500)
Kind of experiment: BSK_KF3CT_MCP1: BioMAP Diversity Plus: KF3CT Assay for Monocyte Chemoattractant Protein 1 (MCP1/CCL2) Biomarker Activity (AID 2283073). The conditions noted are these: primary human keratinocytes with fibroblasts; actives raise or lower the signal. Put shortly: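 ELISA read-out of MCP-1, 24 h post-dose, in primary human skin keratinocytes co-cultured with fibroblasts. Parallel SRB staining monitors cytotoxicity; changes fitted both directions relative to DMSO.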

Read-out in experiment [4]: Matrix Metallopeptidase 9 (MMP9), MMP9 (gene 4318)
The experiment can be described thus: BSK_KF3CT_MMP9: BioMAP Diversity Plus: KF3CT Assay for Matrix Metallopeptidase 9 (MMP9) Biomarker Activity (AID 2283074). The conditions noted are these: primary human keratinocytes with fibroblasts; actives raise or lower the signal. The gist of the method: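 Keratinocyte plus foreskin fibroblast human primary skin co-culture was dosed with chemical and MMP-9 was quantified by ELISA 24 h later. Bidirectional curve fitting used DMSO as negative control and activity baseline.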

Read-out in experiment [5]: CD40, CD40 (gene 958)
The experiment can be described thus: BSK_LPS_CD40: BioMAP Diversity Plus: LPS Assay for CD40 Biomarker Activity (AID 2283076). The conditions noted are these: primary human HUVEC with PBMC; actives raise or lower the signal. The gist of the method:
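In the LPS system of human endothelial cells with peripheral blood mononuclear cells, CD40 levels were read by ELISA 24 h post-treatment. Signal changes in either direction were fitted against the DMSO baseline, with parallel SRB protein staining.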

Read-out in experiment [6]: Interleukin-8 (IL8), CXCL8 (gene 3576)
Kind of experiment: BSK_LPS_IL8: BioMAP Diversity Plus: LPS Assay for Interleukin-8 (IL8) Biomarker Activity (AID 2283078). The conditions noted are these: primary human HUVEC with PBMC; actives raise or lower the signal. Put shortly:
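ELISA read-out of IL-8 after 24 h chemical treatment of LPS-activated endothelial/PBMC human primary co-cultures. Changes either up or down relative to DMSO; overt cytotoxicity checked by sulforhodamine B staining in parallel wells.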

Experiment [7] is described as follows: BSK_LPS_SRB: Viability Assessment in the BioMAP Diversity Plus: LPS Assay (AID 2283079).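 Also: total protein by sulforhodamine B absorbance as a cytotoxicity measure; measured one day after compound addition.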 The conditions noted are these: primary human HUVEC with PBMC. The gist of the method:
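SRB viability endpoint: cells fixed with 10% TCA, stained with 0.1% SRB, read at 560 nm, 24 h post-dose. HUVEC/PBMC co-culture; signal change in either direction scored relative to DMSO.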

Read-out in experiment [8]: Monocyte Chemoattractant Protein-1 (MCP1), CCL2 (gene 6347)
The experiment can be described thus: BSK_LPS_MCP1: BioMAP Diversity Plus: LPS Assay for Monocyte Chemoattractant Protein-1 (MCP1) Biomarker Activity (AID 2283081). The conditions noted are these: primary human HUVEC with PBMC; actives raise or lower the signal. Put shortly: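 Secreted MCP-1 read by ELISA at 24 h post-dosing in an LPS-activated co-culture of endothelial cells with peripheral blood mononuclear cells. Fits run in both directions, DMSO as baseline; parallel SRB staining tracks overt cytotoxicity.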

A short description of experiment [9]: BSK_LPS_PGE2: BioMAP Diversity Plus: LPS Assay for Prostaglandin E2 (PGE2) Biomarker Activity (AID 2283082).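 As to AC50: secreted prostaglandin E2 measured by ELISA in LPS-stimulated co-culture.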 The following applies: primary human HUVEC with PBMC; actives raise or lower the signal. The gist of the method:
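LPS-activated HUVEC/PBMC co-culture; cmpd dosed, 24 h; PGE2 by ELISA; bidirectional fit vs DMSO; SRB (0.1%, TCA-fixed, 560 nm) in parallel plates for overt cytotox.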

Read-out in experiment [10]: Macrophage colony-stimulating factor (MCSF), CSF1 (gene 1435)
Kind of experiment: BSK_LPS_MCSF: BioMAP Diversity Plus: LPS Assay for Macrophage colony-stimulating factor (MCSF) Biomarker Activity (AID 2283083). The conditions noted are these: primary human HUVEC with PBMC; actives raise or lower the signal. Put shortly: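 Bidirectional fitting against DMSO was applied to M-CSF levels read by ELISA at 24 h post-dose. The system pairs human umbilical vein endothelium with peripheral blood mononuclear cells; parallel SRB staining tracked cytotoxicity.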

Read-out in experiment [11]: Tissue Factor, F3 (gene 2152)
Kind of experiment: BSK_LPS_TissueFactor: BioMAP Diversity Plus: LPS Assay for Tissue Factor Biomarker Activity (AID 2283084). The conditions noted are these: primary human HUVEC with PBMC; actives raise or lower the signal. The gist of the method:
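Compound was added to an endothelial cell/PBMC co-culture, and after 24 h tissue factor (CD142) was read by ELISA. Gain or loss of signal was fitted against a DMSO baseline, and parallel SRB staining (560 nm) tracked overt cytotoxicity.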

Read-out in experiment [12]: Tumor necrosis factor (Homo sapiens) (UniProt P01375)
Kind of experiment: BSK_LPS_TNFa: BioMAP Diversity Plus: LPS Assay for Tumour Necrosis Factor alpha (TNFa) Biomarker Activity (AID 2283085).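 As to AC50: TNFa protein level quantified by ELISA in the co-culture.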 The conditions noted are these: primary human HUVEC with PBMC; actives raise or lower the signal. The gist of the method: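 Read-out is ELISA of TNFa in primary human endothelial cell–PBMC co-cultures at 24 h after compound. Activity in either direction was fitted against DMSO.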

Read-out in experiment [13]: Vascular cell adhesion molecule 1 (VCAM1), VCAM1 (gene 7412)
Kind of experiment: BSK_LPS_VCAM1: BioMAP Diversity Plus: LPS Assay for Vascular cell adhesion molecule 1 (VCAM1) Biomarker Activity (AID 2283086). The following applies: primary human HUVEC with PBMC; actives raise or lower the signal. The gist of the method: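 HUVEC + PBMC co-culture, LPS system; compound 24 h; VCAM-1 by ELISA; bidirectional fit vs DMSO control; parallel SRB (0.1%, TCA-fixed, 560 nm) for cytotoxicity.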

Read-out in the next experiment: CD38, CD38 (gene 952)
The experiment can be described thus: BSK_SAg_CD38: BioMAP Diversity Plus: SAg Assay for CD38 Biomarker Activity (AID 2283087). The following applies: primary human HUVEC with PBMC; actives raise or lower the signal. The gist of the method:
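Human HUVEC plus PBMC co-culture stimulated with superantigen; CD38 measured by ELISA 24 h after chemical dosing. Fluorescence read-out, bidirectional fit against DMSO; cytotoxicity tracked in parallel by SRB and Alamar Blue.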

Read-out in experiment [14]: CD40, CD40 (gene 958)
The experiment can be described thus: BSK_SAg_CD40: BioMAP Diversity Plus: SAg Assay for CD40 Biomarker Activity (AID 2283088). The following applies: primary human HUVEC with PBMC; actives raise or lower the signal. Put shortly: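 CD40 is measured by fluorescence ELISA in an endothelial/PBMC primary human co-culture at 24 h post-dose. Fitting is bidirectional, DMSO baseline. Parallel SRB staining (560 nm) flags cytotoxicity.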

Read-out in another experiment: CD69, CD69 (gene 969)
Kind of experiment: BSK_SAg_CD69: BioMAP Diversity Plus: SAg Assay for CD69 Biomarker Activity (AID 2283089). The following applies: primary human HUVEC with PBMC; actives raise or lower the signal. Put shortly: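 ELISA, fluorescence read-out: CD69 on human umbilical vein endothelial cell + PBMC co-culture, 24 h post-dosing. Gain or loss of signal fitted bidirectionally against DMSO baseline.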

Read-out in experiment [15]: E-selectin (Homo sapiens) (UniProt P16581)
Kind of experiment: BSK_LPS_Eselectin: BioMAP Diversity Plus: LPS Assay for Eselectin Biomarker Activity (AID 2283077). The conditions noted are these: primary human HUVEC with PBMC; actives raise or lower the signal. Put shortly: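 E-selectin ELISA on LPS-stimulated endothelial cell/PBMC co-cultures, read 24 h post-treatment; gains and losses fitted against DMSO. Parallel SRB staining (0.1% SRB after 10% TCA fixation, 560 nm) flags overt cytotoxicity.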

Read-out in experiment [16]: Interleukin-1 alpha (IL1a), IL1A (gene 3552)
Kind of experiment: BSK_LPS_IL1a: BioMAP Diversity Plus: LPS Assay for Interleukin-1 alpha (IL1a) Biomarker Activity (AID 2283080). The following applies: primary human HUVEC with PBMC; actives raise or lower the signal. Put shortly: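 Readout is IL-1a level by ELISA, 24 h post-dose, fitted as gain or loss relative to DMSO. System: LPS-activated human primary co-culture of vascular endothelium and peripheral blood mononuclear cells, with parallel SRB total-protein cytotoxicity.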

Here are results for 4 molecules from PubChem BioAssay (EPA / NIEHS).

Structures are written as SMILES. Activity calls are given as the source filed them. The calls were made as follows: active = hit-call score of the fitted dose curve at least 0.9, where 1 is the maximum; inactive = score below 0.9.

Sequence of Tumor necrosis factor (Homo sapiens) (P01375 whole entry, looked up): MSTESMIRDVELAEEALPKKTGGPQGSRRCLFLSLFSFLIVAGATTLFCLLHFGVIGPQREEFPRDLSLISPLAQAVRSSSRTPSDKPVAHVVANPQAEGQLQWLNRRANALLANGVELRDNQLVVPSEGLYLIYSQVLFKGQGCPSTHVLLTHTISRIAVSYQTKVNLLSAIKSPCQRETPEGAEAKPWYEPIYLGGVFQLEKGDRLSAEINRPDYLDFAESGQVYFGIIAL
Sequence of E-selectin (Homo sapiens) (P16581 whole entry, looked up): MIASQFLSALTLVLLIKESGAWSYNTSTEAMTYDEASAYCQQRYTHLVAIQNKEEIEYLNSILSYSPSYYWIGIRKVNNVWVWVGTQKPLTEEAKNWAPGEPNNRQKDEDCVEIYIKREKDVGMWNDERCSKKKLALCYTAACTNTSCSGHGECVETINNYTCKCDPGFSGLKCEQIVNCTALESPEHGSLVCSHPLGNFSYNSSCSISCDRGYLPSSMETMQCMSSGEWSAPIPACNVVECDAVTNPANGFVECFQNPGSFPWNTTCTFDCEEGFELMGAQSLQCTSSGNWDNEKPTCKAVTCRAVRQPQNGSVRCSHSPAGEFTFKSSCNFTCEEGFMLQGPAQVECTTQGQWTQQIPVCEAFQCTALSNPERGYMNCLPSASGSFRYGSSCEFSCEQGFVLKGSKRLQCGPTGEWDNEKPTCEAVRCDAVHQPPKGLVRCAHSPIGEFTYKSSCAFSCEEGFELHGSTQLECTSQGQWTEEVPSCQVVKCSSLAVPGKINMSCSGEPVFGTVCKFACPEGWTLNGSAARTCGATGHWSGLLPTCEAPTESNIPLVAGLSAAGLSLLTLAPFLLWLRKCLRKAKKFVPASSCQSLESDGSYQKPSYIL

In the case of `CC(c1cc(C(C)(C)C)cc(C(C)(C)C)c1O)c1cc(C(C)(C)C)cc(C(C)(C)C)c1O`, the outcome in experiment [1] is “inactive”; in experiment [2], “inactive”; in [3], “inactive”; in experiment [4], “inactive”; with CD40, CD40 (gene 958) [5], “inactive”; in experiment [6], “inactive”. For the same molecule, the outcome in experiment [7], in experiment [8], in experiment [9], in [10], in experiment [11] and in [12] was inactive. Moreover, the outcome in experiment [13] was “inactive”; in the experiment with CD38, CD38 (gene 952), “inactive”; in the experiment with CD40, CD40 (gene 958) [14], “inactive”; with CD69, CD69 (gene 969), “inactive”.
As usually defined, the AC50 is the midpoint of the concentration-response curve, whichever way the signal moves. On to `CCN1CN(CC)CN(CC)C1`, for which the outcome was “inactive” in experiment [1]; “inactive” in experiment [2]; “inactive” in [3]; “inactive” in experiment [4]; “inactive” with CD40, CD40 (gene 958) [5]; “inactive” in [6]. The outcome is “inactive” in [7]; “inactive” in experiment [9]; “inactive” in [10]; “inactive” in experiment [11]; “inactive” in experiment [13]; “inactive” in the experiment with CD38, CD38 (gene 952). In addition, the outcome with CD40, CD40 (gene 958) [14] is “inactive”; with CD69, CD69 (gene 969), “inactive”. For the same molecule, the AC50 in [12] was 2220 nM (active).
On to `CCNc1nc(NC(C)(C)C)nc(OC)n1`, for which the outcome in experiment [1] is “inactive”; in [2] it was “inactive”; in experiment [3], “inactive”; in experiment [4], “inactive”; with CD40, CD40 (gene 958) [5] it was “inactive”; in [15], “inactive”. Further, the result in experiment [6], in [7], in experiment [16], in experiment [10], in experiment [11] and in experiment [13] was inactive. The outcome in the experiment with CD38, CD38 (gene 952) is “inactive”; in the experiment with CD40, CD40 (gene 958) [14] it was “inactive”; with CD69, CD69 (gene 969) it was “inactive”. The AC50 was 72.7 nM (active) in [9] and 5590 nM (active) in experiment [12].
Regarding `O=C1CCCCCCCCCCC1`, the outcome is “inactive” in experiment [1]; “inactive” in [2]; “inactive” in experiment [3]; “inactive” in experiment [4]; “inactive” in the experiment with CD40, CD40 (gene 958) [5]; “inactive” in experiment [6]. For the same molecule, the outcome in [7], in experiment [8], in experiment [9], in experiment [10], in experiment [11] and in experiment [12] was inactive. In addition, the outcome in experiment [13] was “inactive”; with CD38, CD38 (gene 952), “inactive”; with CD40, CD40 (gene 958) [14], “inactive”; with CD69, CD69 (gene 969) it was “inactive”.
